Source: the supplement of paper PMC11417369
In all, about 25,000 sequences were measured (“ln(normalized median fluorescence intensity)”: median about 7.1, highest 2% from about 10 on). Many of the other results were omitted from the sample, so the highest values are more common in it than they were.

Tested on: PfSIP2 AP2 domain 1 (GST-tagged)
Experiment: gcPBM binding intensity (ln(normalized median fluorescence intensity)); higher = stronger DNA binding
Method in brief: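 Binding intensity values are the highest Masliner-normalised natural-log median intensity among replicate spots of either probe orientation. The binding step lasted 1 h in 1× PBS with 1% milk, 0.2 mg/ml BSA, 0.5% salmon testes DNA and 0.03% Triton X-100, using GST-tagged P. falciparum DNA-binding domains expressed in E. coli on an Agilent 4 × 180k array of primer-extended double-stranded 36-bp intergenic genomic probes plus negative controls. Alexa488 anti-GST antibody and a 488 nm scan detected bound protein.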

Sequence | gcPBM binding intensity (ln)
TATTAAATTATATAGACACACATTATGTATATATAT [CACACA_site345] | 7.49
ATATTTATATATAGTAGTACTTTCAATAATTTAAAT [XGTACX_site7276] | 7.05
GGAAAAAATATATGCACACCCCCCAAAAAAAAAAAA [CACACA_site2222] | 9.73
AATCATAAACATTATGCACACAAAAATAAAAAAAAA [CACACA_site8289] | 7.36
ACATAAAATTGTTAAAAAATTGTATAAATAATACAT [XGTACX_negctrl_site557] | 6.81
ACAATAAAGAACAGTATGCACTTTTATGCATGCGTA | 8.94
AAATAATATTGAAAAGTGCATATTTTTGTTGATATA | 8.42
AAGTATTATTTTTATGCATGTGAAGTGCAAAATAAA [TGCATGCA_site198] | 9.56
ATGCATAAAAGAAATACACACATAAATATATAAATA [CACACA_site2163] | 7.02
CAATATTTGTTATGGGTGCAAACCGCATATATATAA [GTGCAC_site9543] | 11
CATATAAATATTTGTGCACACAATTATTAATAATTA [CACACA_site3884] | 9.35
GTATAATATTTTAATGCACACACACTAATAAAAAAA [CACACA_site8939] | 7.65
ATACTATTATATATATGTACATATATATGATGCTCT [XGTACX_site1771] | 7.22
TATATAATAAGATATGCATGCACATGTAAAATGAAT [TGCATGCA_site499] | 8.94
GTATATAATATTAGTGCACACACAAAAATGTACTAA [CACACA_site8112] | 10.9
TATTTATATTTATACACACACACAAAAAAAAAAAAA [CACACA_site6817] | 7.22
ATTAAAAATATAGTCACACATACACCCATATATATT [CACACA_site5394] | 6.92
TTTATTAATAATTATACACACATATAAAATGAATAA [CACACA_site1359] | 7.01
GTTCTAAATATTATTGCATGTTGCACGTTTCTCTGT [TGCATGCA_site159] | 7.65
TTAAATAAAAGGTTTAGTACTTAAAATAAGAAATGA [XGTACX_site6341] | 6.91
TATATATATATAGACACACACACACCCATATATATA [CACACA_site4117] | 9.12
CTATAATAACATAACACACACATGTATTTATAGGTG [CACACA_site6298] | 7.05
TATTATATATATGCACGTACAAAAATAATAAAGGTA [XGTACX_site3506] | 7.71

Sequence | gcPBM binding intensity (ln)
CATACAATAAATATGGTGCATTTTATGTAACCGTTT [GTGCAC_site9420] | 10.4
AAAATTAACGAGTGCACACATATTTAGATAAAATAC [CACACA_site2936] | 11.2
TTTTTGTAAAATAAACGTACAAAACAATTGTTCATT [XGTACX_site6537] | 6.94
TAATGTTGAGAATTTTGTACATATAGATCAATTTAT [XGTACX_site5426] | 6.84
TTTTATGTTTATGTGGTGCATGTTTTGAAGAAAATA [GTGCAC_site9616] | 10.3
TAATCATTTTAGCTTACACACAAAATTTTGTTATAA [CACACA_site2939] | 6.93
TTCTTTGCTTTTCAAACACACAAAAGTTATTATATT [CACACA_site521] | 7.22
ACATATTATATATGTGTGCACATATATATATATTTA [GTGCAC_site9591] | 8.7
TATGAATGGTTAAGTACACACATATTAAGATATGTA [CACACA_site5852] | 6.99
AAAATAAATAAATATACACACCATATATATATTTTT [CACACA_site5573] | 6.88
AAAAAAAAAAAGAACACACACAGTGCACATTCGGTG [CACACA_site788] | 10.3
AAATGAACAAGTGGCACACACACATTCTAACTAATT [CACACA_site3203] | 6.93
TTTGGATAAAAAATATGTACACACATATAGATATCT [XGTACX_site5660] | 6.9
TTTCTTTTTTTTTAATGTACTTTTTTTATAAAAGGT [XGTACX_site5688] | 7.27
ACGTAAACATGTAGAAGGCATTACACAATGGTATAC [TGCATGCA_negctrl_site512] | 6.75
TATATTTCTTCTATAACATGCAGATATATGAAAATA [TGCATGCA_site971] | 7.11
GAAATTATGTAAAAAAGTACTAACATACATATATAT [XGTACX_site1794] | 7.18
ATCAAAAAAAAAAAAAGTACACAAAATTTTTTATTA [XGTACX_site7986] | 6.88
AAAAAAAAAAAAGAAACACACATATATATATATATA [CACACA_site140] | 8.95
AAAAAAATAAGGTGCACACAAAAAAAAAAAAAAAAA [CACACA_site812] | 12.4
CATTTTCATTTTAAGGTGCATTAATATTTATTTTAA [GTGCAC_site9437] | 10.4
TTGTTTATCAACAGCACACACAACAACAACAACAAC [CACACA_site458] | 7.25
ATTTGTTCATTTGGTTGTACATAATTTATTTTTATA [XGTACX_site785] | 7.26
